From PubChem BioAssay (NCATS)
Inconclusive results are not listed. A number with no mark means an inactive call. The source made the active and inactive calls. Calls come from the whole dose curve; as a rule, active = well fitted inhibition curve with a large enough effect; inconclusive = small, poorly fitted or top-dose-only effect; inactive = no such curve, though single readings can be large or run the other way.

target: Cytochrome P450 3A7 (Homo sapiens) (UniProt P24462); assay: Cytochrome P450 family 3 subfamily A member 7 (CYP3A7) small molecule antagonists: luciferase biochemical qHTS assay (AID 1963596); details: P450-Glo CYP3A7 enzyme luminescence, 1 h; series mostly up to 57.4 µM; activity change, negative = inhibition: at the top concentration; note: nearly all actives have a fitted effect of over 40% in size
Sequence (P24462 whole entry, looked up): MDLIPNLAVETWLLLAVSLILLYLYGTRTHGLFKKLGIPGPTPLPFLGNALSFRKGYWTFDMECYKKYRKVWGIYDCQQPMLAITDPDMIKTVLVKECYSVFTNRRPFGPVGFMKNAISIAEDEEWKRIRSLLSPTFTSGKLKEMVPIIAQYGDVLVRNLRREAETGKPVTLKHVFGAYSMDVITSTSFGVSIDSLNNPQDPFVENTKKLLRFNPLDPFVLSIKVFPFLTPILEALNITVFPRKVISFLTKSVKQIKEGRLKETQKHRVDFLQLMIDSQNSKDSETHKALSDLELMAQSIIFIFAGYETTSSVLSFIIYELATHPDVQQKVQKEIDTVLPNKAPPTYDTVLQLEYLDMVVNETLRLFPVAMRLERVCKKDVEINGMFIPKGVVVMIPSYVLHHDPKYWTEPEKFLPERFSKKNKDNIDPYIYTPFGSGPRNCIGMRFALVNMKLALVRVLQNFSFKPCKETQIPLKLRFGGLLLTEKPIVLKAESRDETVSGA
Outline: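 Compounds were screened in qHTS format for interference with CYP3A7 turnover of a proluciferin substrate. Reactions ran 1 h at room temperature after NADPH regeneration solution was added, then luciferin product was detected by luminescence.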
% is set by controls: 0 for no effect and ±100 for the full control effect; potency is the fitted concentration of half-maximal effect.

Row | SMILES | activity change, negative = inhibition [%] | Potency
1 | O=C(OCc1ccccc1)c1cccnc1 | 23.4 | 
2 | CC(NC(=O)C(=O)Nc1c2c(nn1-c1ccccc1)CSC2)c1ccccc1 (stereo unspecified) | -17.8 | 
3 | NC(Cc1ccc(O)c(O)c1)C(=O)O (stereo unspecified) | 0 | 
4 | CCc1ccc(CNC(=O)C2CCCN(c3nnc(C)c4c(C)n(-c5ccccc5)nc34)C2)cc1 (stereo unspecified) |  | 2.82 µM (active)
5 | C=C(C)[C@H]1CC=C(C)CC1 | 3.11 | 
6 | OC1CCC(Nc2ncc3nc(Nc4c(F)cc(F)cc4F)n([C@H]4CCOC4)c3n2)CC1 (stereo partly specified) | -16.8 | 
7 | Cc1cc(C(C)Nc2ccccc2C(=O)O)c2nc(N3CCOCC3)cc(=O)n2c1 (stereo unspecified) | 0 | 
8 | Cc1ccc(C)c(NC(=O)Cn2cc(C(=O)c3ccco3)c3ccccc32)c1 | 0 | 
9 | CCOC(=O)c1ccc(Nc2nc3nonc3nc2Nc2cccc(C)c2C)cc1 | 15.4 | 
10 | O=C(O)c1cc(O)c2c(O)c3c(O[C@@H]4O[C@H](CO)[C@@H](O)[C@H](O)[C@H]4O)cccc3c(-c3c4cc(C(=O)O)cc(O)c4c(O)c4c(O[C@@H]5O[C@H](CO)[C@@H](O)[C@H](O)[C@H]5O)cccc34)c2c1 | 0 | 
11 | CCC(O)c1ccccc1 (stereo unspecified) | -7.32 | 
12 | CCCc1ccc(C(=O)O)cc1 | -0.15 | 
13 | CC(=O)Nc1nc2c(Oc3cc(-c4ccc(C(F)(F)F)cc4)ncn3)cccc2s1 |  | 26.8 µM (active)
14 | CC(=O)NC[C@H]1CN(c2ccc(N3CCN(C(=O)CO)CC3)c(F)c2)C(=O)O1 | -0.16 | 
15 | CCC(CC)Nc1nc(C)c(-c2ccc(OC(F)(F)F)cc2OC)nc1OC | 3.45 | 
16 | Cc1c(C)c2c(c(C)c1OC(=O)CCC(=O)O)CC[C@@](C)(CCC[C@H](C)CCC[C@H](C)CCCC(C)C)O2 | -4.02 | 
